For test [1], the target named is Cytochrome P450 3A4 (Homo sapiens) (UniProt P08684). Put plainly: qHTS Assay for Inhibitors and Substrates of Cytochrome P450 3A4 (AID 884). Further: nearly all actives have a fitted effect of over 50% in size. Further: potency means the concentration at half of the fitted maximal effect. On activity change, negative = inhibition: on the % scale 0 is the no-effect control and ±100 the full control effect. The method, boiled down:
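20 nM human CYP3A4 with 25 uM Luciferin-PPXE (at KM) in 200 mM KPO4, preincubated 10 min with compound; NADPH regeneration started a 60 min RT reaction. Luciferin detected by luminescence, normalized to 57 uM ketoconazole as full inhibition.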
(In general: Quantitative high-throughput screening tests each substance at several concentrations.)

Test [2] can be described thus: Confirmation and Secondary Assay for Modulators of Hemoglobin Beta Chain Splicing at IVS2 705 locus (AID 930).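 Further: HeLa cells stably expressing the EGFP-705 splicing reporter; GFP fluorescence per well restored by corrected splicing of the IVS2-705 intron in EGFP; % of control where 0% means no effect.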 The method, boiled down:
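Per-well GFP, captured at 1 x 8 µm resolution with 488 nm excitation, served as the read-out for HeLa EGFP-705 cells incubated 2 days with test compound versus DMSO.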

Test [3] in a line: qHTS Assay for Lipid Storage Modulators (AID 1519; calls by dose curve; on activity change, negative = inhibition: on the % scale 0 is the no-effect control and ±100 the full control effect). The settings on record: Drosophila S3 cells, BODIPY lipid droplet/cell ratio, laser cytometry, cells loaded with oleic acid; for activity change, negative = inhibition: at 57.5 µM (top of the series). The method, boiled down: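 Cells seeded at 5,000 per well were treated with compounds over a concentration series and loaded with oleic acid (400 uM, as added). Lipid droplet fluorescence (488 nm excitation, 500-530 nm channel) was read by laser-scanning cytometry and normalized to 20 uM Triacsin C.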

Test [4] deals with Ubiquitin carboxyl-terminal hydrolase 1 (Homo sapiens) (UniProt O94782). Description: Inhibitors of USP1/UAF1: Pilot qHTS (AID 504865).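 Further: rhodamine fluorescence freed from ubiquitin-rhodamine substrate followed over time; top concentration of the series differs between compounds; on the % scale 0 is the no-effect control and ±100 the full control effect; nearly all actives have a fitted effect of over 35% in size.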 The method, boiled down:
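USP1/UAF1 complex at 1 nM preincubated 15 min at room temperature with compound, then Ub-Rho substrate added at 150 nM final. Fluorescence (480/540 nm) read kinetically in 50 mM HEPES pH 7.8, 0.5 mM EDTA, 1 mM TCEP, 0.1 mg/ml BSA, 0.01% Tween-20.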

The nature of test [5]: Confirmation and Secondary Assay for Modulators of Hemoglobin Beta Chain Splicing at IVS2 654 locus (AID 910).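 Further: HeLa cells stably carrying EGFP split by mutant beta-globin IVS2-654 intron; per-well total GFP intensity by laser scanning cytometry after 2-day treatment; % of control where 0% means no effect.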 The method, boiled down:
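Readout: per-well total peak green fluorescence (488 nm ex, 500–520 nm em) from objects 5–250 µm, reflecting correct splicing of an EGFP-654 reporter. Compounds were applied for 2 days at 37 °C to overnight-plated HeLa EGFP-654 cells; controls were DMSO and 500 nM IVS2-654 PNA.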

Test [6] deals with Cytochrome P450 3A4 (Homo sapiens) (UniProt P08684). Description: qHTS Assay for Activators of Cytochrome P450 3A4 (AID 885). Further: nearly all actives have a fitted effect of over 65% in size. The method, boiled down: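 Human CYP3A4 (20 nM) with Luciferin-PPXE at 25 uM (its KM) in 200 mM KPO4; 10 min compound preincubation, then NADPH regeneration and 60 min reaction at RT. Luciferin read by luminescence; normalized to 57 uM ketoconazole full inhibition.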

Setting [7] is: measured here: cell count channel max response.
The mark [8] stands for this setting: measured here: lipid channel max response.

Records with an inconclusive call do not appear. Activity calls are given as the source filed them. Unless noted, the call rests on the fitted dose curve; in most records, active means well fitted curve in the direction sought with a large enough effect; inconclusive means small, poorly fitted or top-dose-only effect, or another doubt; inactive means no such curve, though single readings can be large; an effect the other way counts as inactive or inconclusive.

Ubiquitin carboxyl-terminal hydrolase 1 (Homo sapiens), sequence (O94782 whole entry, looked up): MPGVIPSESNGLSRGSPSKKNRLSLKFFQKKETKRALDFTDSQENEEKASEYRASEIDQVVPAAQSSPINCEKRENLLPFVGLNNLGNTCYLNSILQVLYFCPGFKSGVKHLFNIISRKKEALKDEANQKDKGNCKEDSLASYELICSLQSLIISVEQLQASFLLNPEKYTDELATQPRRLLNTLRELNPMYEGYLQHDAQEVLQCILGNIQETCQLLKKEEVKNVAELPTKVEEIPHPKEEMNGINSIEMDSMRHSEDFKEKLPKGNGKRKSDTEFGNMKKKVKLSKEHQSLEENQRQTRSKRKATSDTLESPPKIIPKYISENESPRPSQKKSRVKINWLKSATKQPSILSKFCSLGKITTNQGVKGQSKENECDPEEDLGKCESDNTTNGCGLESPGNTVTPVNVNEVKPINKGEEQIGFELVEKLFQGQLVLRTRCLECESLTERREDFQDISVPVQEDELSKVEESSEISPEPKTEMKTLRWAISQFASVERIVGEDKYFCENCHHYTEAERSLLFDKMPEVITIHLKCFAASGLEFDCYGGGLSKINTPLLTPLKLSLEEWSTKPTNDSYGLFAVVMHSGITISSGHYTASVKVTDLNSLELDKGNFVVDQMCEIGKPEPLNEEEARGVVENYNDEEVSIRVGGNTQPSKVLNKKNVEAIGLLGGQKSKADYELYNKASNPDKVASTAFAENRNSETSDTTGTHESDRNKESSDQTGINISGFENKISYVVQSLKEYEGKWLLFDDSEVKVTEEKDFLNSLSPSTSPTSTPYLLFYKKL
Cytochrome P450 3A4 (Homo sapiens), sequence (P08684 whole entry, looked up): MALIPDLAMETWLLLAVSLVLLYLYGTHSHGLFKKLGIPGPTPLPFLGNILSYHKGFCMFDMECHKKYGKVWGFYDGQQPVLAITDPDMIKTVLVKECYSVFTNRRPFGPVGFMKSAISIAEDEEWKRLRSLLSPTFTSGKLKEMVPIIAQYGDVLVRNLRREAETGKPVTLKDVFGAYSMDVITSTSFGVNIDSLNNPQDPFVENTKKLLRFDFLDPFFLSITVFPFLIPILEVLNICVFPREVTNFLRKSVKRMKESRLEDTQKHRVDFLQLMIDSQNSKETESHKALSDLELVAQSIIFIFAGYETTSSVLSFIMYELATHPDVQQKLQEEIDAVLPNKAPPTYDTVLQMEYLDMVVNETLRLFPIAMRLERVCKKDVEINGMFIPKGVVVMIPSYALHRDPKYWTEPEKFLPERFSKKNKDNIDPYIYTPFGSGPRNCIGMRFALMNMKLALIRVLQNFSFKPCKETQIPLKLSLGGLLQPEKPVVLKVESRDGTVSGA

As to `CC(C)=CCc1c(O)cc(C)oc1=O`, the Potency result in test [1], in test [2] and in test [4] was “inactive” throughout. Besides, the activity change, negative = inhibition in test [3] is 0.619% (inactive). The max response amounted to 9.29% in test [3] (setting [7]) and 11.1% in test [3] (setting [8]).

Turning to `COC(=O)CC1C(C)(C)C(=O)C2CC3=C4CC(=O)OC(c5ccoc5)[C@]4(C)CCC3[C@@]1(C)C2=O` (stereo partly specified), the Potency in test [1] was 1.58 µM (active). In addition, the Potency result in test [5], in test [2] and in test [4] was “inactive” in each case. Moreover, the activity change, negative = inhibition in test [3] is 1.08% (inactive). For the same compound, the max response in test [3] (setting [7]) was determined as 14.1%; in test [3] (setting [8]) it was 18%.

For the compound `O=c1ccn(C2OC(COP(=O)(O)OP(=O)(O)OP(=O)(O)O)C(O)C2O)c(=O)[nH]1` (stereo unspecified), the Potency entry in test [1], in test [2] and in test [4] was “inactive” each time. Besides, the activity change, negative = inhibition in test [3] was 6.49% (inactive). Further, the max response in test [3] (setting [7]) was determined as 21.5%; in test [3] (setting [8]) it was 29.6%.

With `COC1[C@H](OC(N)=O)C(O)[C@H](Oc2ccc3c(O)c(NC(=O)c4ccc(O)c(CC=C(C)C)c4)c(=O)oc3c2C)OC1(C)C` (stereo partly specified), the Potency result in test [1], in test [5], in test [2] and in test [4] was “inactive” each time. For the same compound, in test [3], the activity change, negative = inhibition was 8.38% (inactive). The max response in test [3] (setting [7]) was 13.2%; in test [3] (setting [8]), 25.2%.

Consider `COc1ccc2c(C)cc(=O)oc2c1`, for which the Potency result in test [1], in test [5], in test [2] and in test [4] was “inactive” each time. The activity change, negative = inhibition in test [3] was 8.28% (inactive). In addition, the max response in test [3] (setting [7]) was determined as 31.7%; in test [3] (setting [8]), 42.1%.

On to `CC(C)(O)C1CC[C@@]2(C)C3CCC4[C@@]5(C)CCCC(C)(C)C5C(O)C[C@]4(C)[C@]3(C)CC[C@@H]12` (stereo partly specified), for which the Potency entry in test [1], in test [2] and in test [4] was “inactive” in each case. Besides, the activity change, negative = inhibition in test [3] is 5.94% (inactive). Further, the figures for the max response in test [3] (setting [7]) and in test [3] (setting [8]) were 19.9% and 27.3%, respectively.

With `CC1(C)CC2C1CC[C@]1(C)CCC3C(C(=O)O)CC(=O)O[C@]32C1` (stereo partly specified), the Potency result in test [1], in test [5], in test [2] and in test [4] was “inactive” each time. Further, in test [3], the activity change, negative = inhibition was 3.56% (inactive). The max response in test [3] (setting [7]) is 4.93%; in test [3] (setting [8]), 10.6%.

On to `CC1(C)C=Cc2cc3ccc(=O)oc3cc2O1`, for which the Potency result in test [1], in test [5], in test [2] and in test [4] was “inactive” throughout. Moreover, the activity change, negative = inhibition in test [3] is 11.6% (inactive). Moreover, the max response was -4.2% in test [3] (setting [7]) and 7.43% in test [3] (setting [8]).

For `COc1ccc(CCC(=O)c2c(O)cc(OC3OC(CO)C(O)C(O)C3O[C@@H]3OC(C)C(O)C(O)C3O)cc2O)cc1O` (stereo partly specified), the Potency result in test [1] is “inactive”.

Consider `CC1CC[C@@]2(C(=O)O)CCC3(C)C(=CCC4[C@]5(C)CC(O)C(O)[C@](C)(CO)C5C(O)C[C@@]43C)C2C1C` (stereo partly specified), for which the Potency result in test [5], in test [2] and in test [4] was “inactive” in each case. For the same compound, the activity change, negative = inhibition in test [3] was 7.29% (inactive). Further, the max response was determined as 14.9% in test [3] (setting [7]) and 28.6% in test [3] (setting [8]).

For the compound `COc1cc(-c2oc3cc(O)ccc3c(=O)c2O)ccc1O`, the Potency entry in test [6], in test [5], in test [2] and in test [4] was “inactive” each time. The activity change, negative = inhibition in test [3] was -2.65% (inactive). Besides, the results for the max response in test [3] (setting [7]) and in test [3] (setting [8]) were -22.8% and -26.5%, respectively.

For `NC(Cn1ccc(=O)c(O)c1)C(=O)O` (stereo unspecified), the Potency entry in test [5], in test [2] and in test [4] was “inactive” throughout. The activity change, negative = inhibition in test [3] was 3.76% (inactive). For the same compound, the values for the max response in test [3] (setting [7]) and in test [3] (setting [8]) were 3.01% and 10.8%, respectively.

Regarding `CC(=O)OC1CC2C(C)(C)C(O)C=C[C@@]2(C)C2CC[C@@]3(C)C(c4ccoc4)OC(=O)C4OC43[C@]12C` (stereo partly specified), the Potency result in test [6], in test [5], in test [2] and in test [4] was “inactive” each time. Also, in test [3], the activity change, negative = inhibition is 8.59% (inactive). Moreover, the max response is 21.3% in test [3] (setting [7]) and 29.9% in test [3] (setting [8]).

For `COc1ccc(C2CC(=O)c3ccc(OC)cc3O2)cc1` (stereo unspecified), the Potency result in test [6], in test [5], in test [2] and in test [4] was “inactive” throughout. Besides, in test [3], the activity change, negative = inhibition was 10.2% (inactive). Also, the max response was 32.1% in test [3] (setting [7]) and 45.7% in test [3] (setting [8]).

For the compound `CC(=O)OC1C(=O)[C@@]2(C)C(O)CC3OC[C@]3(OC(C)=O)C2C(OC(=O)c2ccccc2)[C@]2(O)CC(OC(=O)C(O)C(NC(=O)c3ccccc3)c3ccccc3)C(C)=C1C2(C)C` (stereo partly specified), the Potency result in test [5], in test [2] and in test [4] was “inactive” in each case. Moreover, the activity change, negative = inhibition in test [3] is -3.78% (inactive). For the same compound, the max response was 1.34% in test [3] (setting [7]) and -0.503% in test [3] (setting [8]).

Regarding `O=C(/C=C/c1ccccc1)OC1CC(O)C2(O)C=CO[C@@H](OC3OC(CO)C(O)C(O)C3O)C12` (stereo partly specified), the Potency entry in test [6], in test [5], in test [2] and in test [4] was “inactive” in each case. Moreover, the activity change, negative = inhibition in test [3] is 3.28% (inactive). For the same compound, the figures for the max response in test [3] (setting [7]) and in test [3] (setting [8]) were -10.8% and 7.13%, respectively.

On to `CC(=O)O[C@]1(C)CC[C@]23CC1C(C)(C)C2CC[C@@H]3C` (stereo partly specified), for which the Potency entry in test [5] and in test [4] was “inactive” throughout. Further, the activity change, negative = inhibition in test [3] is 3.63% (inactive). For the same compound, the max response came out at 7.64% in test [3] (setting [7]) and 13.6% in test [3] (setting [8]).

`Oc1ccc(C2Oc3cc(O)cc(O)c3CC2O)cc1` (stereo unspecified): the Potency entry in test [6], in test [5], in test [2] and in test [4] was “inactive” throughout. Also, the activity change, negative = inhibition in test [3] is 14.6% (inactive). Also, the max response was -6.15% in test [3] (setting [7]) and 20.5% in test [3] (setting [8]).

In the case of `C[C@@]12CCC3c4ccc(O)cc4CCC3C1CCC2O` (stereo partly specified), the Potency entry in test [5] and in test [4] was “inactive” throughout. In addition, the activity change, negative = inhibition in test [3] is -2.04% (inactive). For the same compound, the results for the max response in test [3] (setting [7]) and in test [3] (setting [8]) were -0.621% and -0.569%, respectively.

`NCC1O[C@@H](OC2C(N)CC(N)C(O)C2O[C@@H]2OC(CO)C(O)C2O)C(N)C(O)C1O` (stereo partly specified): the Potency result in test [5] and in test [4] was “inactive” in each case. The activity change, negative = inhibition in test [3] was 6.74% (inactive). Moreover, the figures for the max response in test [3] (setting [7]) and in test [3] (setting [8]) were 5.17% and 12.7%, respectively.

Turning to `COc1cccc(O)c1O`, the Potency result in test [6], in test [5], in test [2] and in test [4] was “inactive” each time. The activity change, negative = inhibition in test [3] is 7.71% (inactive). In addition, the max response in test [3] (setting [7]) came out at 9.09%; in test [3] (setting [8]), 20.7%.

For `O=c1cc(-c2ccc(O)cc2)oc2cc(O)ccc12`, the Potency result in test [6], in test [5], in test [2] and in test [4] was “inactive” each time. In test [3], the activity change, negative = inhibition is 10.6% (inactive). Also, the max response in test [3] (setting [7]) was -4.61%; in test [3] (setting [8]) it was 5.18%.

On to `CC1(C)CC[C@]2(C(=O)O)CC[C@@]3(C)C(=CCC4[C@@]5(C)CCC(O)[C@@](C)(CO)C5CC[C@@]43C)C2C1` (stereo partly specified), for which the Potency result in test [6], in test [5], in test [2] and in test [4] was “inactive” throughout. For the same compound, in test [3], the activity change, negative = inhibition was 1.32% (inactive). The max response in test [3] (setting [7]) amounted to 5.6%; in test [3] (setting [8]) it was 17.6%.

Consider `CC1(C)OC2CC3C4CC(F)C5=CC(=O)C=C[C@@]5(C)[C@@]4(F)C(O)C[C@@]3(C)[C@]2(C(=O)CO)O1` (stereo partly specified), for which the Potency entry in test [6], in test [5], in test [2] and in test [4] was “inactive” in each case. Also, the activity change, negative = inhibition in test [3] is 3.9% (inactive). In addition, the max response in test [3] (setting [7]) was found to be 10.6%; in test [3] (setting [8]), 16.5%.

Regarding `C[C@@H]1OC(OC2C(OC3CC[C@@]4(C)C5CC=C6C7CC(C)(C)CC[C@@]7(C(=O)O)CCC6(C)C5(C)CCC4[C@]3(C)CO)OCC(O)C2O)C(O)C(O)C1O` (stereo partly specified), the Potency result in test [5], in test [2] and in test [4] was “inactive” each time. Further, in test [3], the activity change, negative = inhibition was 3.66% (inactive). In addition, the max response in test [3] (setting [7]) came out at 9.24%; in test [3] (setting [8]) it was 14.3%.
